Drawing on PubChem BioAssay (NCI), this text covers growth for 38 compounds.

Structures are written as SMILES. Compounds without any hit were thinned out: in the full panel of roughly 83,000, 20% have a hit.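 Step 1: grow cells in 96-well plates. Step 2: add test compound at a single concentration. Step 3: incubate 48 h. Step 4: record percent growth.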 Activity calls are given as the source filed them. The calls were made as follows: active = growth percent below 10; inactive = the rest.

The first assay has as its system OVCAR-4 ovarian. The assay is described as follows: NCI-60 one-dose screen, 48 h (100 = growth as untreated, 0 = no growth, -100 = all killed). The following applies: 10 µM unless noted.
On to `CC1=CC[C@@H]2CC[C@]3(C)[C@H](CC[C@@H]4[C@@]5(C)CCCNC(C)(C)[C@@H]5CC[C@]43C)[C@H]2[C@@H]1C`, for which the growth was -41% (active).

As for `Fc1ccc(C2CC(c3cccc(Nc4ccncc4)c3)=NN2c2ccccc2)cc1` (stereo unspecified), the growth was 51.9% (inactive).

`Cc1ccc(C(=O)Nc2ccccc2C(=O)N/N=C(\c2ccccc2)c2ccccn2)cc1`: the growth is 9.94% (active).

Regarding `COc1cc(/C=C/C(=O)c2c(C)oc3nc[nH]c(=O)c23)ccc1O`, the growth was 101% (inactive).

Regarding `CS(=O)(=O)Nc1cc(-c2ccc3ncnc(Nc4ccc5[nH]ncc5c4)c3c2)cnc1Cl`, the growth is 84.7% (inactive).

With `COc1ccc(-c2ncc(-c3ccccc3)[nH]2)cc1OC`, the growth is 116% (inactive).

As to `O=C1Nc2cc(-c3ccncc3)ccc2/C1=C/c1ccc[nH]1`, the growth is 37.3% (inactive).

In the case of `Nc1c(C(=O)Nc2ccc(Cl)cc2)cc(-c2nc3ccccc3s2)c(=O)n1NS(=O)(=O)c1ccc(Cl)cc1`, the growth was 94.4% (inactive).

As to `CCOc1cc(CNc2ccc(N3CCOCC3)c(C(=O)O)c2)ccc1OC`, the growth was 102% (inactive).

Consider `Cc1ccc(C2CC(c3cccc(Nc4ccncc4)c3)=NN2c2cc(Cl)cc(Cl)c2)cc1` (stereo unspecified), for which the growth is 15% (inactive).

As for `COc1ccc(/C(C)=N/NC(=O)CSc2nc3ccccc3c(=O)n2Cc2ccc(S(N)(=O)=O)cc2)c(OC)c1`, the growth was 101% (inactive).

Take `COc1ccc(C(=O)c2cc(C)c(OC)c(C)c2)c(OC)c1N(C(=O)C(Cl)Cl)C(=O)C(Cl)Cl`: the growth is 62.1% (inactive).

`Cc1ccccc1-c1cc(Cc2ccc(F)cc2)c(=O)[nH]n1`: the growth was 103% (inactive).

In the case of `CCCC1C(C(=O)OCC)=C(N)Oc2cc(O)ccc21` (stereo unspecified), the growth was 89.3% (inactive).

`COc1c(Cl)cc(Cl)c2ccc(C=C3C(=O)N(C)C(=O)N(C)C3=O)nc12`: the growth is 104% (inactive).

For the compound `O=C1Nc2ccccc2/C1=N/c1nc(-c2ccc(Cl)cc2)cs1`, the growth was 67.7% (inactive).

For the compound `COC(=O)Nc1nc2ccc(C(=O)c3cccc(I)c3)cc2[nH]1`, the growth is 28.3% (inactive).

On to `O=C(Nc1ccc(Nc2ncccn2)cc1)NC1C=c2ccccc2=CC1` (stereo unspecified), for which the growth is 111% (inactive).

Take `CNC(=O)c1c(NC(=O)c2ccc(C(C)C)cc2)sc2c(CN(C)C)c(O)ccc12`: the growth is 98.6% (inactive).

Regarding `COc1ccc(Cc2nc3cc(OC)c(OC)cc3c(=O)[nH]2)cc1`, the growth was 105% (inactive).

As for `O=C1c2cccnc2C(=O)c2nc3cc(N4CCN(C5CC5)CC4)ccc3nc21`, the growth was -87.8% (active).

Take `CCOC(=O)N1CCN(CCCCl)CC1`: the growth was 109% (inactive).

Regarding `O=C(OCc1nc2nc(Cl)nc(N3CCOCC3)c2[nH]1)n1ccnc1`, the growth is -38.3% (active).

For `COc1ccc(C(=O)c2cc3c(N)c(C(=O)Nc4cccc(Cl)c4C)sc3nc2C)cc1`, the growth is 39.2% (inactive).

Turning to `O=C(OC(OC(=O)c1cc(Cl)cc(Cl)c1)c1cccc2ccccc12)c1ccccc1` (stereo unspecified), the growth is 103% (inactive).

Regarding `CN(Cc1ccccc1)c1nc(Cl)c(C2CC(c3ccc(Cl)cc3)=Cc3[nH][nH]c(=O)c32)s1` (stereo unspecified), the growth is 116% (inactive).

Take `COc1ccc(NC(=O)c2sc3nc(C)c(C(=O)CCc4cccc(OC)c4)cc3c2N)cc1`: the growth was 76.5% (inactive).

As to `O=S(=O)(NCCCNc1nccc(-c2c(-c3cccc(O)c3)nc3occn23)n1)c1ccc(F)cc1`, the growth is 110% (inactive).

Turning to `CC(=O)N1c2ccccc2NC2=C(C(=O)N(Cc3ccccc3)C2(C)C)C1c1ccco1` (stereo unspecified), the growth is 48.8% (inactive).

`C#Cc1cccc(NC(=O)Nc2ccc(NC(=O)CCl)cc2)c1`: the growth was -50.8% [8.25 µM] (active).

`COc1cc(COC(=O)CCCCC[P+](c2ccccc2)(c2ccccc2)c2ccccc2)c(OC)c2c1OCO2`: the growth was 41.2% (inactive).

On to `Cc1c([N+](=O)[O-])cc(C(C)(C)C)cc1[N+](=O)[O-]`, for which the growth is 115% (inactive).

Take `Clc1nc(Cl)c2ncn(CC3(Cn4cnc5c(Cl)nc(Cl)nc54)COC3)c2n1`: the growth was -87.9% (active).

In the case of `COc1cc2nc(-c3ccc(C(F)(F)F)cc3)cc(OCCCN3CCC(O)CC3)c2cc1OC`, the growth is 59.7% (inactive).

Regarding `COc1cc(Nc2cc(O)c3c(=O)cc(-c4ccccc4)oc3c2)cc(OC)c1`, the growth is 59.3% (inactive).

Consider `C[C@]12C[C@H]1CC[C@]1(C)[C@@H]2CC[C@@]23C[C@H](CC[C@H]21)[C@@](O)(CO)C3`, for which the growth is 110% (inactive).

For the compound `Cc1nc2sc(C(=O)Nc3ccccc3)c(N)c2cc1C(=O)c1ccc(C(F)(F)F)cc1`, the growth was 87.3% (inactive).

As for `N#CSCC1CC(O)(c2ccccc2)C(c2ccccc2)C(c2ccc(F)cc2)O1` (stereo unspecified), the growth is 15.8% (inactive).

For a further assay, the system named is SK-OV-3 ovarian. The description is as above. Particulars: 10 µM unless noted.
With `CC1=CC[C@@H]2CC[C@]3(C)[C@H](CC[C@@H]4[C@@]5(C)CCCNC(C)(C)[C@@H]5CC[C@]43C)[C@H]2[C@@H]1C`, the growth was 103% (inactive).

Consider `Fc1ccc(C2CC(c3cccc(Nc4ccncc4)c3)=NN2c2ccccc2)cc1` (stereo unspecified), for which the growth is 70.8% (inactive).

As for `Cc1ccc(C(=O)Nc2ccccc2C(=O)N/N=C(\c2ccccc2)c2ccccn2)cc1`, the growth was 8.33% (active).

Take `COc1cc(/C=C/C(=O)c2c(C)oc3nc[nH]c(=O)c23)ccc1O`: the growth is 103% (inactive).

As to `CS(=O)(=O)Nc1cc(-c2ccc3ncnc(Nc4ccc5[nH]ncc5c4)c3c2)cnc1Cl`, the growth was 76% (inactive).

On to `COc1ccc(-c2ncc(-c3ccccc3)[nH]2)cc1OC`, for which the growth was 125% (inactive).

`O=C1Nc2cc(-c3ccncc3)ccc2/C1=C/c1ccc[nH]1`: the growth was 93.3% (inactive).

For `Nc1c(C(=O)Nc2ccc(Cl)cc2)cc(-c2nc3ccccc3s2)c(=O)n1NS(=O)(=O)c1ccc(Cl)cc1`, the growth was 101% (inactive).

`CCOc1cc(CNc2ccc(N3CCOCC3)c(C(=O)O)c2)ccc1OC`: the growth is 120% (inactive).

For the compound `Cc1ccc(C2CC(c3cccc(Nc4ccncc4)c3)=NN2c2cc(Cl)cc(Cl)c2)cc1` (stereo unspecified), the growth is 83.4% (inactive).

On to `COc1ccc(/C(C)=N/NC(=O)CSc2nc3ccccc3c(=O)n2Cc2ccc(S(N)(=O)=O)cc2)c(OC)c1`, for which the growth was 114% (inactive).

Turning to `COc1ccc(C(=O)c2cc(C)c(OC)c(C)c2)c(OC)c1N(C(=O)C(Cl)Cl)C(=O)C(Cl)Cl`, the growth was 1.2% (active).

`Cc1ccccc1-c1cc(Cc2ccc(F)cc2)c(=O)[nH]n1`: the growth is 98.2% (inactive).

Turning to `CCCC1C(C(=O)OCC)=C(N)Oc2cc(O)ccc21` (stereo unspecified), the growth is 88.3% (inactive).

For `COc1c(Cl)cc(Cl)c2ccc(C=C3C(=O)N(C)C(=O)N(C)C3=O)nc12`, the growth was 101% (inactive).

As to `O=C1Nc2ccccc2/C1=N/c1nc(-c2ccc(Cl)cc2)cs1`, the growth was 57.8% (inactive).

As to `COC(=O)Nc1nc2ccc(C(=O)c3cccc(I)c3)cc2[nH]1`, the growth is 30.3% (inactive).

As for `O=C(Nc1ccc(Nc2ncccn2)cc1)NC1C=c2ccccc2=CC1` (stereo unspecified), the growth is 106% (inactive).

For `CNC(=O)c1c(NC(=O)c2ccc(C(C)C)cc2)sc2c(CN(C)C)c(O)ccc12`, the growth was 99.7% (inactive).

For the compound `COc1ccc(Cc2nc3cc(OC)c(OC)cc3c(=O)[nH]2)cc1`, the growth is 148% (inactive).

`O=C1c2cccnc2C(=O)c2nc3cc(N4CCN(C5CC5)CC4)ccc3nc21`: the growth is -78.6% (active).

With `CCOC(=O)N1CCN(CCCCl)CC1`, the growth was 126% (inactive).

On to `O=C(OCc1nc2nc(Cl)nc(N3CCOCC3)c2[nH]1)n1ccnc1`, for which the growth is 46.2% (inactive).

With `COc1ccc(C(=O)c2cc3c(N)c(C(=O)Nc4cccc(Cl)c4C)sc3nc2C)cc1`, the growth was 25.9% (inactive).

With `O=C(OC(OC(=O)c1cc(Cl)cc(Cl)c1)c1cccc2ccccc12)c1ccccc1` (stereo unspecified), the growth was 101% (inactive).

As to `CN(Cc1ccccc1)c1nc(Cl)c(C2CC(c3ccc(Cl)cc3)=Cc3[nH][nH]c(=O)c32)s1` (stereo unspecified), the growth is 101% (inactive).

Regarding `COc1ccc(NC(=O)c2sc3nc(C)c(C(=O)CCc4cccc(OC)c4)cc3c2N)cc1`, the growth was 70.5% (inactive).

As for `O=S(=O)(NCCCNc1nccc(-c2c(-c3cccc(O)c3)nc3occn23)n1)c1ccc(F)cc1`, the growth is 71.1% (inactive).

`CC(=O)N1c2ccccc2NC2=C(C(=O)N(Cc3ccccc3)C2(C)C)C1c1ccco1` (stereo unspecified): the growth was 22.7% (inactive).

With `C#Cc1cccc(NC(=O)Nc2ccc(NC(=O)CCl)cc2)c1`, the growth is -86.7% [8.25 µM] (active).

With `COc1cc(COC(=O)CCCCC[P+](c2ccccc2)(c2ccccc2)c2ccccc2)c(OC)c2c1OCO2`, the growth was 76.6% (inactive).

As to `Cc1c([N+](=O)[O-])cc(C(C)(C)C)cc1[N+](=O)[O-]`, the growth is 92.3% (inactive).

For `Clc1nc(Cl)c2ncn(CC3(Cn4cnc5c(Cl)nc(Cl)nc54)COC3)c2n1`, the growth is -99.8% (active).

Take `COc1cc2nc(-c3ccc(C(F)(F)F)cc3)cc(OCCCN3CCC(O)CC3)c2cc1OC`: the growth is 65.8% (inactive).

For `COc1cc(Nc2cc(O)c3c(=O)cc(-c4ccccc4)oc3c2)cc(OC)c1`, the growth is 35.9% (inactive).

As for `C[C@]12C[C@H]1CC[C@]1(C)[C@@H]2CC[C@@]23C[C@H](CC[C@H]21)[C@@](O)(CO)C3`, the growth was 113% (inactive).

Turning to `Cc1nc2sc(C(=O)Nc3ccccc3)c(N)c2cc1C(=O)c1ccc(C(F)(F)F)cc1`, the growth is 69.3% (inactive).

In the case of `N#CSCC1CC(O)(c2ccccc2)C(c2ccccc2)C(c2ccc(F)cc2)O1` (stereo unspecified), the growth was 80.2% (inactive).
